# Source: PubChem BioAssay
# For part of these data: Results with a measured potency or affinity are listed apart. Active and inactive are the calls of the source.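 Rule for the calls, unless noted: active = primary screen hit whose calcium fluorescence ratio, in both repeats, exceeds the weak agonist control mean by 3 SD; inactive = the rest.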
# Key:
# [1] = tested on: TRPC4 beta (transient receptor potential cation channel C4), mouse; assay: activators of mouse TRPC4 channel, confirmation, cell-based, Fluo4 calcium, HEK293 TRPC4beta/mu-opioid, duplicates, 10 µM (AID 2426;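 active = fluorescence ratio normalized to control raised more than 50% in primary screen plus both repeat runs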;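 for activation: percent rise of integrated ratio over buffer wells lacking compound which define 0%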); details: Fluo4 calcium fluorescence, at 10 µM; hits give high values
# [2] = tested on: transient receptor potential cation channel C4 beta (TRPC4), mouse; assay: activators of mouse TRPC4 channel, confirmation, cell-based, second round, Fluo4, HEK293 TRPC4beta/mu-opioid, 1 µM (AID 2461;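 active = primary screen active and over 50% activation in each of two duplicate runs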;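 for activation: 0% = wells without test compound as baseline of integrated fluorescence ratio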); details: Fluo4 calcium fluorescence, at 1 µM; hits give high values
# [3] = tested on: TRPC4 (transient receptor potential cation channel C4 beta), mouse; assay: positive allosteric modulators of mouse TRPC4, confirmation, cell-based, second round, Fluo-4, HEK293 TRPC4beta/mu-opioid, 1 µM (AID 2554;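 active = primary screen hit whose fluorescence ratio, in both repeats, exceeds the weak agonist control mean by 3 SD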); details: DAMGO EC20, Fluo-4 calcium flux, at 1 µM; hits give high values
# [4] = tested on: TRPC4 beta (transient receptor potential cation channel C4), mouse; assay: positive allosteric modulators of mouse TRPC4, confirmation, cell-based, Fluo-4, HEK293 TRPC4beta/mu-opioid (AID 2555); details: DAMGO EC20, Fluo-4 calcium flux, at 10 µM; hits give high values
# [5] = target: Short transient receptor potential channel 4 (Mus musculus) (UniProt Q9QUQ5); assay: inhibitors of mouse TRPC4 channel, confirmation, cell-based, Fluo4, HEK293 TRPC4beta/mu-opioid (AID 2636;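 active = calcium signal cut by more than 3 SD below the full-agonist control yet still positive, in both repeats and the earlier primary screen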); details: DAMGO, Fluo4 calcium flux, at 10 µM; hits give high values
# [6] = target: Short transient receptor potential channel 4 (Mus musculus) (UniProt Q9QUQ5); assay: inhibitors of mouse TRPC4 channel, confirmation, cell-based, second round, Fluo4, HEK293 TRPC4beta/mu-opioid, 1 µM (AID 2637;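 active = calcium signal ratio cut to more than 3 SD under the fully stimulated control mean yet still positive, in both repeats and the primary screen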); details: Fluo4 calcium flux, DAMGO, at 1 µM; hits give high values
# [7] = target: Short transient receptor potential channel 4 (Mus musculus) (UniProt Q9QUQ5); assay: mouse TRPC4 channel activators, dose response, cell-based, HEK293 TRPC4/mu-opioid, Fluo-4 calcium (AID 434937;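 active = primary screen activator hit with a dose response curve and TRPC4 channel activation at any tested dose; inactive = no activation, no dose response, or not a primary hit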)
# [8] = target: Short transient receptor potential channel 4 (Mus musculus) (UniProt Q9QUQ5); assay: TRPC4 positive allosteric modulators, dose response, cell-based, HEK293 TRPC4/mu-opioid, Fluo-4 calcium, EC20 DAMGO (AID 434941;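 active = earlier screen potentiator hit that boosts the TRPC4 ion channel at some dose, with a dose response; inactive = no potentiation, no dose response, or not a prior hit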;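 note: calcium entry triggered by an EC20 dose of DAMGO at the co-expressed mu-opioid receptor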)
# [9] = target: Short transient receptor potential channel 4 (Mus musculus) (UniProt Q9QUQ5); assay: mouse TRPC4 channel inhibitors, dose response, cell-based, HEK293 TRPC4/mu-opioid, Fluo-4 calcium (AID 434942;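 active = primary screen inhibitor hit that blocks the TRPC4 channel at some tested dose, yielding a dose curve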)
# [10] = target: Short transient receptor potential channel 6 (Mus musculus) (UniProt Q61143); assay: inhibition of mouse TRPC6 channel, confirmation, selectivity assay for TRPC4 inhibitor project, cell-based, HEK293, membrane potential dye, duplicate (AID 434948;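 active = active in primary screen and both duplicates, each dropping signal beyond three positive-control SD with fluorescence still positive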); details: HEK293 TRPC6, membrane potential dye fluorescence, at 10 µM, stimulated with maximal-effect acetylcholine; hits give high values
# [11] = target: Short transient receptor potential channel 6 (Mus musculus) (UniProt Q61143); assay: activation of mouse TRPC6 channel, confirmation, selectivity assay for TRPC4 activator project, cell-based, HEK293, membrane potential dye, duplicate (AID 434950;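 active = membrane potential signal rise above negative control mean plus 3 SD in both duplicates, also active in the earlier TRPC4 screen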;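 for activation: 0% = buffer only wells and 100% = acetylcholine maximal-effect wells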); details: HEK293 TRPC6, membrane potential fluorescence, at 10 µM; hits give high values
# [12] = target: Short transient receptor potential channel 6 (Mus musculus) (UniProt Q61143); assay: TRPC6 potentiation by TRPC4 potentiator hits, confirmation, selectivity assay for TRPC4 potentiator project, HEK293 cells, membrane potential dye, duplicate (AID 434952;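 active = compound raising the membrane signal above positive-control mean plus 3 SD in both repeats, and a primary screen hit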); details: HEK293 TRPC6, membrane potential dye fluorescence, at 10 µM, maximal acetylcholine added after compound; hits give high values
# [13] = target: Short transient receptor potential channel 4 (Mus musculus) (UniProt Q9QUQ5); assay: calcium flux activators in TRPC4/5HT1a cells, counter-screen for TRPC4 activator project, cell-based, second counter screen, HEK293 TRPC4/5HT1a, Fluo-4 (AID 434977;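 active = calcium signal rise above buffer-control mean plus 5 SD in both duplicates, and also a hit in the primary screen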;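 for activation: plate controls were assay buffer for no effect and maximal serotonin response for full effect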); details: Fluo-4 calcium flux, at 10 µM; hits give high values
# [14] = calcium flux inhibitors in TRPC4/5HT1a cells, confirmation, counter-screen for TRPC4 inhibitor project, cell-based, second counter screen, HEK293 TRPC4/5HT1a, Fluo-4 (AID 434978;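 active = primary screen active whose calcium signal fell more than 3 SD beyond the full-serotonin control mean in both duplicate plates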;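 for outcome: serotonin given first at submaximal then at maximal dose after compound preincubation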); details: Fluo-4 calcium flux, at 10 µM, serotonin added to trigger calcium flux; hits give high values
# [15] = tested on: TRPC4 (mouse), co-expressed with 5HT1a in HEK293; assay: calcium flux potentiators in TRPC4/5HT1a cells, confirmation, counter-screen for TRPC4 potentiator project, cell-based, second counter screen, HEK293 TRPC4/5HT1a, Fluo-4 (AID 434979;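 active = signal rise over 3 SD above mean of control wells given weak agonist, in both repeats and first screen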); details: Fluo-4 calcium flux, at 10 µM, serotonin added at its EC20 dose; hits give high values
# [16] = calcium flux activation in mu-opioid HEK293 cells, confirmation, counter-screen for TRPC4 activator project, cell-based, HEK293 mu-opioid receptor line (AID 449723;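 active = hit in primary screen, with calcium signal over 5 SD above buffer well mean in both duplicates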;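 note: counter screen cells carry the mu-opioid receptor alone and lack TRPC4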); details: Fluo-4 calcium fluorescence, at 10 µM; hits give high values
# [17] = calcium flux enhancement in mu-opioid HEK293 cells, confirmation, counter-screen for TRPC4 allosteric potentiator project, cell-based, HEK293 mu-opioid receptor line (AID 449724;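 active = calcium signal rise more than 3 SD above the low-dose agonist control mean, in both duplicate plates and the primary screen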); details: Fluo-4 calcium flux, at 10 µM, compound added before EC20 DAMGO stimulus; hits give high values
# Chain of Short transient receptor potential channel 6 (Mus musculus) (Q61143 whole entry, looked up): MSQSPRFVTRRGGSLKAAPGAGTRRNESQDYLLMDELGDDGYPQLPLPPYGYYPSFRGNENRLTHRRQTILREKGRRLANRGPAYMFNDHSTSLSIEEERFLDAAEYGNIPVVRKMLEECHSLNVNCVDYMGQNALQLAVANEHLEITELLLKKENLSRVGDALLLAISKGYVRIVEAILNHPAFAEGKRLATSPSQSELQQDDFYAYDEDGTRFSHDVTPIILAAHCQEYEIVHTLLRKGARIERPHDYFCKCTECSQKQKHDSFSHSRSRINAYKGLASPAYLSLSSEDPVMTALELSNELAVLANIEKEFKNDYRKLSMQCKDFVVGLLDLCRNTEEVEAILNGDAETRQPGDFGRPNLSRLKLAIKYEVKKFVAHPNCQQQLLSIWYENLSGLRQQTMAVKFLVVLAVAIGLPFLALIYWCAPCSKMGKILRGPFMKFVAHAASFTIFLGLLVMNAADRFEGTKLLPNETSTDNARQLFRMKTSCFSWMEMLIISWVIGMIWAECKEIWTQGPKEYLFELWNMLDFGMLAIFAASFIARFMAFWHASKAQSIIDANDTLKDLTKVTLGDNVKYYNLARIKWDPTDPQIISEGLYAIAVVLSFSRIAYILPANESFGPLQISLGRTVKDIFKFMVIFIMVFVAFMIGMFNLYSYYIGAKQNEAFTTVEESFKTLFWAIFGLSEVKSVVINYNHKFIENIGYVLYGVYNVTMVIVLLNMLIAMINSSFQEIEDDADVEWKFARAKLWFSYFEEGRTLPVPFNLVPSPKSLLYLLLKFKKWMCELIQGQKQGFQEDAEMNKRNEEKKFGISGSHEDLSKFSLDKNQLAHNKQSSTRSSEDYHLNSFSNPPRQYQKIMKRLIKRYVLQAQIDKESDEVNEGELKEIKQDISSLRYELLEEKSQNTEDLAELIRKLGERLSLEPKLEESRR
# Chain of Short transient receptor potential channel 4 (Mus musculus) (Q9QUQ5 whole entry, looked up): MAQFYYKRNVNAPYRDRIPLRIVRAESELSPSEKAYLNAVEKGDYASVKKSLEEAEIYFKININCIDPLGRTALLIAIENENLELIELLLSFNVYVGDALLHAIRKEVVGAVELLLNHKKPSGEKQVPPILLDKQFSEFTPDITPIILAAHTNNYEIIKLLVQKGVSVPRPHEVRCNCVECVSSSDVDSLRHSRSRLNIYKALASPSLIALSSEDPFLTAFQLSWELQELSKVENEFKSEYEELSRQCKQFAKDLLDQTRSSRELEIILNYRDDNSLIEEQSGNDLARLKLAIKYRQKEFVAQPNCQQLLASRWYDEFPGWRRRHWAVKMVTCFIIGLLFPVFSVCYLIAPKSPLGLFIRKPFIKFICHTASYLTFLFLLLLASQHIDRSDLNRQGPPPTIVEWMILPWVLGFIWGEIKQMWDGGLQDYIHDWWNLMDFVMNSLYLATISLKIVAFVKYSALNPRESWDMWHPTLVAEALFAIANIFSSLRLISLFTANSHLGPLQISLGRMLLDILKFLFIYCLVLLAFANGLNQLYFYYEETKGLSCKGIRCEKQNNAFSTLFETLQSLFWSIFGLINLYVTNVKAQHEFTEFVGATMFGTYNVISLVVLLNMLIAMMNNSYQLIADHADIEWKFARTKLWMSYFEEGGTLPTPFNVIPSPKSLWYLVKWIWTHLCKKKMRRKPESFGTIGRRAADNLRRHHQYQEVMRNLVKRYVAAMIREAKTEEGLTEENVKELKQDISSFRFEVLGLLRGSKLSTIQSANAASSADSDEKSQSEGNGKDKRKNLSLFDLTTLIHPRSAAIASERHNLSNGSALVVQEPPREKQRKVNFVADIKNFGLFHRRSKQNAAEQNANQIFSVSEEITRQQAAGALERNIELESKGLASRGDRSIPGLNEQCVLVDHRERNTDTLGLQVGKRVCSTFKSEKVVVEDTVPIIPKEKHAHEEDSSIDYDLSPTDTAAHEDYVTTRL
smiles,measurement,setting,value
Clc1cc(/C=N\NC2=NCCN2)cc(Cl)n1,outcome,[1],inactive
same,outcome,[2],inactive
same,outcome,[3],inactive
same,outcome,[4],inactive
same,outcome,[5],inactive
same,outcome,[6],inactive
same,outcome,[7],inactive
same,outcome,[8],inactive
same,outcome,[9],inactive
same,outcome,[10],inactive
same,outcome,[11],inactive
same,outcome,[12],inactive
same,outcome,[13],inactive
same,outcome,[14],inactive
same,outcome,[15],inactive
same,outcome,[16],inactive
same,outcome,[17],inactive
O=C(Nc1c(F)cc(F)cc1Br)c1cc(-c2ccc(O)cc2)on1,outcome,[1],inactive
same,outcome,[2],inactive
same,outcome,[3],inactive
same,outcome,[4],inactive
same,outcome,[5],inactive
same,outcome,[6],inactive
same,outcome,[7],inactive
same,outcome,[8],inactive
same,outcome,[9],inactive
same,outcome,[10],inactive
same,outcome,[11],inactive
same,outcome,[12],inactive
same,outcome,[13],inactive
same,outcome,[14],inactive
same,outcome,[15],inactive
same,outcome,[16],inactive
same,outcome,[17],inactive
COC(=O)c1ccccc1NC(=O)CCC(=O)N1CC(C)Oc2ccc(C)cc21 (stereo not given),outcome,[1],inactive
same,outcome,[2],inactive
same,outcome,[3],inactive
same,outcome,[4],inactive
same,inhibition,[5],75% (active)
same,outcome,[6],inactive
same,outcome,[7],inactive
same,outcome,[8],inactive
same,outcome,[9],inactive
same,outcome,[10],inactive
same,outcome,[11],inactive
same,outcome,[12],inactive
same,outcome,[13],inactive
same,inhibition,[14],44% (active)
same,outcome,[15],inactive
same,outcome,[16],inactive
same,outcome,[17],inactive
CC(C)CCn1c(N2CCN(c3cccc(Cl)c3)CC2)nc2c1c(=O)[nH]c(=O)n2C,outcome,[1],inactive
same,outcome,[2],inactive
same,outcome,[3],inactive
same,outcome,[4],inactive
same,outcome,[5],inactive
same,outcome,[6],inactive
same,outcome,[7],inactive
same,outcome,[8],inactive
same,outcome,[9],inactive
same,outcome,[10],inactive
same,outcome,[11],inactive
same,outcome,[12],inactive
same,outcome,[13],inactive
same,outcome,[14],inactive
same,outcome,[15],inactive
same,outcome,[16],inactive
same,outcome,[17],inactive
CCn1c(NCc2ccco2)nc2ccccc21,outcome,[1],inactive
same,outcome,[2],inactive
same,outcome,[3],inactive
same,potentiation,[4],8% (active)
same,outcome,[5],inactive
same,outcome,[6],inactive
same,outcome,[7],inactive
same,outcome,[8],inactive
same,outcome,[9],inactive
same,outcome,[10],inactive
same,outcome,[11],inactive
same,outcome,[12],inactive
same,outcome,[13],inactive
same,outcome,[14],inactive
same,potentiation,[15],12.3% (active)
same,outcome,[16],inactive
same,outcome,[17],inactive
O/N=C/c1cn(-c2ccccc2)nc1-c1ccc2c(c1)OCCO2,outcome,[1],inactive
same,outcome,[2],inactive
same,outcome,[3],inactive
same,potentiation,[4],16% (active)
same,outcome,[5],inactive
same,outcome,[6],inactive
same,outcome,[7],inactive
same,outcome,[8],inactive
same,outcome,[9],inactive
same,outcome,[10],inactive
same,outcome,[11],inactive
same,outcome,[12],inactive
same,outcome,[13],inactive
same,outcome,[14],inactive
same,potentiation,[15],29.3% (active)
same,outcome,[16],inactive
same,outcome,[17],inactive
CCOc1ccc(OCC(O)CNC2CCN(Cc3ccccc3)CC2)cc1 (stereo not given),activation,[1],144% (active)
same,activation,[2],94% (active)
same,outcome,[3],inactive
same,outcome,[4],inactive
same,inhibition,[5],36% (active)
same,outcome,[6],inactive
same,outcome,[7],inactive
same,outcome,[8],inactive
same,outcome,[9],inactive
same,inhibition,[10],34.5% (active)
same,activation,[11],83% (active)
same,outcome,[12],inactive
same,activation,[13],35.4% (active)
same,inhibition,[14],25.6% (active)
same,outcome,[15],inactive
same,outcome,[16],inactive
same,outcome,[17],inactive
CCN1CCN(CCC(=O)Nc2ccccc2OC)CC1,outcome,[1],inactive
same,outcome,[2],inactive
same,outcome,[3],inactive
same,potentiation,[4],11% (active)
same,outcome,[5],inactive
same,outcome,[6],inactive
same,outcome,[7],inactive
same,outcome,[8],inactive
same,outcome,[9],inactive
same,outcome,[10],inactive
same,outcome,[11],inactive
same,outcome,[12],inactive
same,outcome,[13],inactive
same,outcome,[14],inactive
same,potentiation,[15],17.3% (active)
same,outcome,[16],inactive
same,outcome,[17],inactive
Cc1cc(OCC(=O)NNC(=S)NC(=O)c2ccc(Br)o2)ccc1Cl,outcome,[1],inactive
same,outcome,[2],inactive
same,outcome,[3],inactive
same,potentiation,[4],10% (active)
same,outcome,[5],inactive
same,outcome,[6],inactive
same,outcome,[7],inactive
same,outcome,[8],inactive
same,outcome,[9],inactive
same,outcome,[10],inactive
same,outcome,[11],inactive
same,outcome,[12],inactive
same,outcome,[13],inactive
same,outcome,[14],inactive
same,outcome,[15],inactive
same,outcome,[16],inactive
same,outcome,[17],inactive
COCCn1c(SCC(=O)Nc2ccc(S(=O)(=O)N3CCOCC3)cc2)nc2ccccc21,outcome,[1],inactive
same,outcome,[2],inactive
same,outcome,[3],inactive
same,potentiation,[4],12% (active)
same,outcome,[5],inactive
same,outcome,[6],inactive
same,outcome,[7],inactive
same,outcome,[8],inactive
same,outcome,[9],inactive
same,outcome,[10],inactive
same,outcome,[11],inactive
same,outcome,[12],inactive
same,outcome,[13],inactive
same,outcome,[14],inactive
same,potentiation,[15],26.5% (active)
same,outcome,[16],inactive
same,outcome,[17],inactive
O=[N+]([O-])c1ccc(S(=O)(=O)NCCCc2ccccc2)cc1,outcome,[1],inactive
same,outcome,[2],inactive
same,outcome,[3],inactive
same,outcome,[4],inactive
same,outcome,[5],inactive
same,outcome,[6],inactive
same,outcome,[7],inactive
same,outcome,[8],inactive
same,outcome,[9],inactive
same,outcome,[10],inactive
same,outcome,[11],inactive
same,outcome,[12],inactive
same,outcome,[13],inactive
same,outcome,[14],inactive
same,outcome,[15],inactive
same,outcome,[16],inactive
same,outcome,[17],inactive
CN1CCN(Cc2nc3ccccc3n2C)CC1CCO (stereo not given),outcome,[1],inactive
same,outcome,[2],inactive
same,outcome,[3],inactive
same,outcome,[4],inactive
same,outcome,[5],inactive
same,outcome,[6],inactive
same,outcome,[7],inactive
same,outcome,[8],inactive
same,outcome,[9],inactive
same,outcome,[10],inactive
same,outcome,[11],inactive
same,outcome,[12],inactive
same,outcome,[13],inactive
same,outcome,[14],inactive
same,potentiation,[15],9.01% (active)
same,outcome,[16],inactive
same,outcome,[17],inactive
CC1CCN(CCc2nc3cc(NS(=O)(=O)c4ccc(F)cc4)ccc3n2C)CC1,outcome,[1],inactive
same,outcome,[2],inactive
same,outcome,[3],inactive
same,outcome,[4],inactive
same,outcome,[5],inactive
same,outcome,[6],inactive
same,outcome,[7],inactive
same,outcome,[8],inactive
same,outcome,[9],inactive
same,outcome,[10],inactive
same,outcome,[11],inactive
same,outcome,[12],inactive
same,outcome,[13],inactive
same,outcome,[14],inactive
same,potentiation,[15],7.72% (active)
same,outcome,[16],inactive
same,outcome,[17],inactive
CC(C)Oc1ccccc1C1CC(=O)Nc2cc3c(cc21)OCCO3 (stereo not given),outcome,[1],inactive
same,outcome,[2],inactive
same,outcome,[3],inactive
same,potentiation,[4],44% (active)
same,outcome,[5],inactive
same,outcome,[6],inactive
same,outcome,[7],inactive
same,outcome,[8],inactive
same,outcome,[9],inactive
same,outcome,[10],inactive
same,outcome,[11],inactive
same,outcome,[12],inactive
same,outcome,[13],inactive
same,outcome,[14],inactive
same,potentiation,[15],96.2% (active)
same,outcome,[16],inactive
same,outcome,[17],inactive
Cn1c(N2CCC(C(N)=O)CC2)nc2c1c(=O)n(Cc1ccc(Br)cc1)c(=O)n2C,outcome,[1],inactive
same,outcome,[2],inactive
same,outcome,[3],inactive
same,outcome,[4],inactive
same,outcome,[5],inactive
same,outcome,[6],inactive
same,outcome,[7],inactive
same,outcome,[8],inactive
same,outcome,[9],inactive
same,outcome,[10],inactive
same,outcome,[11],inactive
same,outcome,[12],inactive
same,outcome,[13],inactive
same,outcome,[14],inactive
same,outcome,[15],inactive
same,outcome,[16],inactive
same,outcome,[17],inactive
